The values that follow come from the supplement of paper PMC3414501.

Experiment [1] deals with S. cerevisiae SK1 pCDA2-eGFP (USY613), sporulating. Nature of the experiment: CDA2-GFP sporulation assay sensitivity score (z-score vs DMSO controls); higher = stronger inhibition of sporulation, active = hit call of the paper.
Experiment [2] concerns S. cerevisiae AD1-9 (efflux-pump deficient), vegetative growth in YPD. The experiment in a line: growth sensitivity score (doubling time z-score vs DMSO controls); higher = slower growth, strongly negative scores also mark growth inhibition (complete suppression), active = hit call of the paper. A digest of the protocol: (§1)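 Optical density of Saccharomyces cerevisiae cultures in microtiter plates was followed every 15 min for 24 hours after seeding at an OD600 of 0.065. Eight solvent-only wells were run per experiment. Growth sensitivity scores were found by subtracting the solvent-only mean from the compound mean and dividing by the solvent-only standard deviation.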

Experiment [3] concerns S. cerevisiae BY4741 (wild-type), vegetative growth in YPD. The description is as above. The gist of the method:
as §1

Molecules are shown by their SMILES. Structures can show the parent of a compound that is named as a salt.
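For CDA2-GFP sporulation assay sensitivity score (z-score vs DMSO controls) in this document: active if sensitivity score above 5.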

As for `CN1CCN(CCCN2c3ccccc3Sc3ccc(C(F)(F)F)cc32)CC1` [Trifluoperazine dihydrochloride] (stock concentration (mM, diluted 1:100): 10), the “CDA2-GFP sporulation assay sensitivity score” value in experiment [1] is -0.39 (inactive).
Take `COc1ccc(/C=C/C(=O)Nc2ccccc2C(=O)O)cc1OC` [Tranilast] (stock concentration (mM, diluted 1:100): 10): in experiment [1], the “CDA2-GFP sporulation assay sensitivity score” value was 0.24 (inactive). For the same molecule, the growth sensitivity score was -1.78 (inactive) in experiment [2] and -0.6 (inactive) in experiment [3].
As to `COC(=O)C1=C(C)NC(C)=C(C(=O)OC(C)C)C1c1cccc2nonc12` (configuration not stated) [Isradipine] (stock concentration (mM, diluted 1:100): 9.9), in experiment [1], the “CDA2-GFP sporulation assay sensitivity score” value was 1.45 (inactive). The results for the growth sensitivity score in experiment [2] and in experiment [3] were 137 (active) and 0.93 (inactive), respectively.
For `COc1ccc2c3c1O[C@H]1C[C@@H](O)C=C[C@@]31CCN(C)C2` [Galanthamine] (stock concentration (mM, diluted 1:100): 8.8) the same measures were -0.36 (inactive), -1.27 (inactive) and 0.11 (inactive).
`OCc1cccnc1` [3-Pyridinemethanol] (stock concentration (mM, diluted 1:100): 10): the “CDA2-GFP sporulation assay sensitivity score” value in experiment [1] was 2.69 (inactive). Besides, the growth sensitivity score in experiment [2] is 0.78 (inactive); in experiment [3], -1.12 (inactive).
Take `CS(=O)(=O)c1ccc(C2=C(c3ccccc3)C(=O)OC2)cc1` [Rofecoxib] (stock concentration (mM, diluted 1:100): 10): the “CDA2-GFP sporulation assay sensitivity score” value in experiment [1] is 0.79 (inactive). The growth sensitivity score was -0.37 (inactive) in experiment [2] and 0.04 (inactive) in experiment [3].
Consider `Nc1ncnc2c1ncn2[C@@H]1O[C@H](CO)C[C@@H]1O` [3-Deoxydenosine] (stock concentration (mM, diluted 1:100): 10), for which the “CDA2-GFP sporulation assay sensitivity score” value in experiment [1] is 19.9 (active). The figures for the growth sensitivity score in experiment [2] and in experiment [3] were 110 (active) and 1.06 (inactive), respectively.
On to `CCN1CCC[C@H]1CNC(=O)c1c(O)c(Cl)cc(Cl)c1OC` [Raclopride] (stock concentration (mM, diluted 1:100): 10), for which the “CDA2-GFP sporulation assay sensitivity score” value in experiment [1] is 0.74 (inactive). In addition, the growth sensitivity score in experiment [2] was -1.88 (inactive); in experiment [3], 0.66 (inactive).
For `COc1cc(N)c(Cl)cc1C(=O)NC1CCN(CCCOc2ccc(F)cc2)CC1OC` (configuration not stated) [Cisapride] (stock concentration (mM, diluted 1:100): 10.5) the same measures were 0.78 (inactive), 8.05 (active) and 1.35 (inactive).
For `NC1CCN(c2nc3c(cc2F)c(=O)c(C(=O)O)cn3-c2ccc(F)cc2F)C1` (configuration not stated) [Tosufloxacin tosylate] (stock concentration (mM, diluted 1:100): 7) the same measures were 1.34 (inactive), 1.02 (inactive) and -0.39 (inactive).
For `CC1=Nc2ccc(Cl)cc2S(=O)(=O)N1` [Diazoxide] (stock concentration (mM, diluted 1:100): 10) the same measures were 3.2 (inactive), 0.08 (inactive) and -0.72 (inactive).
Consider `CC(C)NCC(O)COc1ccc(CCOCC2CC2)cc1` (configuration not stated) [Betaxolol hydrochloride] (stock concentration (mM, diluted 1:100): 10), for which the “CDA2-GFP sporulation assay sensitivity score” value in experiment [1] was 7.8 (active). Further, the growth sensitivity score in experiment [2] was -0.35 (inactive); in experiment [3], 0.42 (inactive).
For `CC(C)(C#N)c1cc(Cn2cncn2)cc(C(C)(C)C#N)c1` [Anastrozole] (stock concentration (mM, diluted 1:100): 10) the same measures were 3.64 (inactive), -1.94 (inactive) and -0.82 (inactive).
For `CN(C)CCc1c[nH]c2ccc(C[C@H]3COC(=O)N3)cc12` [Zolmitriptan] (stock concentration (mM, diluted 1:100): 10) the same measures were -0.81 (inactive), -1.29 (inactive) and -0.77 (inactive).
For `CCOC(=O)O[C@]1(C(=O)OCCl)CC[C@H]2[C@@H]3CCC4=CC(=O)C=C[C@]4(C)[C@H]3[C@@H](O)C[C@@]21C` [Loteprednol etabonate] (stock concentration (mM, diluted 1:100): 10) the same measures were 0 (inactive), 5.74 (active) and 0.91 (inactive).
For the molecule `CCC1=C[C@H]2CN(C1)Cc1c([nH]c3ccccc13)[C@@](C(=O)OC)(c1cc3c(cc1OC)N(C)[C@H]1[C@@](O)(C(=O)OC)[C@H](OC(C)=O)[C@]4(CC)C=CCN5CC[C@]31[C@@H]54)C2` [Vinorelbine bitatrate] (stock concentration (mM, diluted 1:100): 7.2), the “CDA2-GFP sporulation assay sensitivity score” value in experiment [1] is 1.77 (inactive). Moreover, the growth sensitivity score was -3.29 in experiment [2] and -1.83 (inactive) in experiment [3].
For `Clc1ccccc1CN1CCc2sccc2C1` [Ticlopidine hydrochloride] (stock concentration (mM, diluted 1:100): 8.7) the same measures were 2.24 (inactive), 1.32 (inactive) and 0.36 (inactive).
For `Nc1ccn([C@@H]2CS[C@H](CO)O2)c(=O)n1` [Lamivudine] (stock concentration (mM, diluted 1:100): 9.9) the same measures were 1.14 (inactive), -1.68 (inactive) and -0.39 (inactive).
